In PubChem BioAssay AID1117361 (Southern Research Institute, 2015):
In all, about 3,600 compounds went through this assay and about 900 (25%) were called active. The list is a sample of the results. Results with a measured potency or affinity are listed apart. Values without a mark were called inactive. No rule for the calls is given here.

target: Protein Tat (Human immunodeficiency virus type 1 group M subtype B (isolate HXB2)) (UniProt P04608); assay: HIV-1 Tat–TAR interaction blockers – biochemical, fluorescence polarization, FAM-labeled TAR RNA, counter-screen for Vif-APOBEC3G degradation inhibitor project, dose response (AID 1117361); details: Tat-TAR RNA binding; series mostly up to 100 µM; inhibition: at the top concentration

Row | Structure (SMILES) | inhibition | outcome
1 | CCc1ccccc1NC(=O)CC(O)(C(=O)OC)C(F)(F)F (centres undefined) | 2.05% | 
2 | O=C(CN1C(=O)NC2(CCCCC2)C1=O)NCCC1=CCCCC1 | 6.76% | 
3 | O=C(CN1C(=O)NC2(CCCCCCC2)C1=O)NCc1ccc2c(c1)OCO2 | 2.03% | 
4 | Cc1ccc(C(=O)COC(=O)CNC(=O)Cc2ccccc2)cc1[N+](=O)[O-] |  | inactive
5 | O=C(CN1C(=O)NC(c2ccc(F)cc2)C1=O)Nc1ccc2c(c1)OCCO2 (centres undefined) | 1.65% | 
6 | O=C(CSc1nnc(-c2cccs2)o1)OC1CCCCC1 |  | inactive
7 | CC1=C(C(=O)NCc2ccco2)C2(CCC(C)CC2)OC1=O (centres undefined) | 15% | 
8 | O=C1COc2ccc(C(=O)NCc3ccco3)cc2N1 | 6.76% | 
9 | Fc1ccc2[nH]c3c(N4CCc5ccccc5C4)ncnc3c2c1 |  | inactive
10 | CC1CCN(C(=O)C2c3ccccc3C(=O)N3CCc4ccccc4C23)CC1 (centres undefined) |  | inactive
11 | COc1ccc(-n2c(=O)[nH]cc(C(=O)N3CCc4ccccc43)c2=O)cc1 |  | inactive
12 | CCOc1ccc(C(=O)NC2CCN(S(=O)(=O)CC)CC2)cc1 | 5.41% | 
13 | CNS(=O)(=O)c1cccc(C(=O)OCc2cc(Cl)cc3c2OCOC3)c1 | 4.09% | 
14 | COCCn1c(SCC(=O)Nc2cc(C)on2)nc2cc(Cl)ccc2c1=O | 7.42% | 
15 | CCN(CC)CCN=CC1=C(O)CNC1=O | 19.6% | 
16 | CCOc1ccccc1N1C(=O)c2ccc(C(=O)Nc3cccnc3)cc2C1=O |  | inactive
17 | C[C@H](NC(=O)NCc1cccs1)C(=O)O | 14.4% | 
18 | CCOC(=O)c1c(C)[nH]c(C)c1C(=O)COC(=O)c1cccc(S(=O)(=O)NC)c1 | 2.05% | 
19 | CCN(c1ccc(NC(=O)COC(=O)c2ccc([N+](=O)[O-])o2)cc1)C(C)C |  | inactive
20 | COc1ccc(NC(=O)/C(C#N)=C/c2ccc(Br)o2)cc1 |  | inactive
21 | COc1ccc(NC(=O)/C(C#N)=C/c2ccc(Sc3nncn3C)c([N+](=O)[O-])c2)cc1 |  | inactive
22 | CCOC(CCNC(=O)c1cn(C)c(=O)c2c1c1ccccc1n2C)OCC | 9.02% | 
23 | COc1ccccc1-n1c(SCC(=O)NCc2ccc3c(c2)OCO3)nc2cc([N+](=O)[O-])ccc21 |  | inactive
24 | Nc1cc(N)nc(SCc2cc([N+](=O)[O-])cc3c2OCOC3)n1 | 12.4% | 
25 | COCCn1c(N)c(N(Cc2ccccc2)C(=O)C2CCCCC2)c(=O)[nH]c1=O |  | inactive
26 | Cc1ccc(S(=O)(=O)N2CCN(Cc3nc4sc(C)c(C)c4c(=O)[nH]3)CC2)cc1 | 9.46% | 
27 | CCc1ccc(C(=O)Nc2ccc(S(=O)(=O)Nc3nc(C)cc(C)n3)cc2)o1 | 8.11% | 

Row | Structure (SMILES) | inhibition | outcome
28 | CCn1ncc(Br)c1C(=O)Nc1sc2c(c1C(N)=O)CCC2 | 14.2% | 
29 | O=C(NC12CC3CC(CC(C3)C1)C2)c1ccc(S(=O)(=O)N2CCOCC2)cc1 |  | inactive
30 | CCOC(=O)CNC(=O)Cn1cnc2c(nnn2-c2ccc(F)cc2)c1=O | 1.67% | 
31 | Cc1nc2nc(COc3ccccc3)[nH]n2c(=O)c1Cc1ccccc1 |  | inactive
32 | O=c1cc2c(n[nH]1)CCCC2 | 7.43% | 
33 | O=C(Nc1cccc(Cl)c1)C1=Cc2cc(Cl)ccc2OC1 |  | inactive
34 | CCN(CC)S(=O)(=O)c1cccc(NC(=O)/C=C/c2cccc([N+](=O)[O-])c2)c1 | 6.14% | 
35 | O=C(CSc1ncnc2ccccc12)Nc1cccc(S(=O)(=O)N2CCOCC2)c1 | 0.82% | 
36 | Cc1ccc(NC(=O)/C=C\C(=O)O)c([N+](=O)[O-])c1 |  | inactive
37 | COc1ccc(NC(=O)/C=C/c2ccc(S(=O)(=O)N3CCOCC3)cc2)cc1 |  | inactive
38 | Cc1nc(NC(=O)/C=C/c2ccccc2)sc1C(=O)Nc1ccccc1 | 4.73% | 
39 | Cc1sc2nc(SCC(=O)N3CCOCC3)[nH]c(=O)c2c1C |  | inactive
40 | Cc1cc(C)cc(C(=O)N2CCC(C(N)=O)CC2)c1 | 6.76% | 
41 | O=C(CNS(=O)(=O)c1ccccc1)OCC(=O)c1ccc(OC(=O)c2ccccc2)cc1 |  | inactive
42 | O=C1CCc2cc(S(=O)(=O)NC(Cc3ccccc3)C(=O)NCC3CCCO3)ccc2N1 (centres undefined) | 7.43% | 
43 | NC(=O)c1nsnc1-c1ccccc1O |  | inactive
44 | CC1C=CC=CC=CC=CC=CC=CC=CC(OC2OC(C)C(O)C(N)C2O)CC2OC(O)(CC(O)CC(O)C(O)CCC(O)CC(O)CC(=O)OC(C)C(C)C1O)CC(O)C2C(=O)O (centres undefined) | 25.1% | 
45 | COc1ccc(S(=O)(=O)N(C)Cc2cccs2)cc1Br | 0.68% | 
46 | O=C(OCn1nnc2ccccc2c1=O)C1=COCCO1 | 0.68% | 
47 | CC(=O)Nc1ccc(N=Nc2ccccc2)cc1 |  | inactive
48 | O=C(NCCNC(=O)c1cc(OCC(F)(F)F)ccc1OCC(F)(F)F)Nc1cccc(C(F)(F)F)c1 | 2.73% | 
49 | Cc1cc(-c2ccccc2)nc(Oc2ccc(C(C)(C)C)cc2)c1S(C)(=O)=O | 2.73% | 
50 | CCc1nnc(NC(=O)CSc2nnc(Cc3ccccc3)n2-c2ccc(OC)cc2)s1 |  | inactive
51 | COc1ccc(C(=O)NC2CC3CCCC(C2)N3CC(C)C)cc1 (centres undefined) | 5.59% [at 50 µM] | 
52 | COc1ccc(CN2CCNC(=O)C2CC(=O)NC2CCCC2)cc1OC (centres undefined) | 11.7% | 
53 | C=C1Cn2c(nnc2-c2ccc(Cl)cc2)S1 | 3.38% | 
54 | Cc1ccc(C)c(OCCC(=O)Nc2ccccc2C(=O)NC2CC2)c1 |  | inactive
